The values that follow come from ChEMBL document CHEMBL1157539, “Thousands of chemical starting points for antimalarial lead identification” (Nature, 2010).

Holding throughout (assay type): functional
Test [1] has as its system Plasmodium falciparum. As to the kind of experiment: GSK_TCMDC: Inhibition of Plasmodium falciparum 3D7 in whole red blood cells, using parasite LDH activity as an index of growth. Test compounds present at 2uM.
In test [2] the test system is Plasmodium falciparum. As to the kind of experiment: GSK_TCMDC: Inhibition of Plasmodium falciparum Dd2 in whole red blood cells, using parasite LDH activity as an index of growth. Test compounds present at 2uM.
The subject of test [3] is HepG2. Description: GSK_TCMDC: Percent inhibition of human HepG2 cell line. Test compounds present at 10uM.

One may read the Inhibition as how much of the control response was suppressed.

For the compound `CCc1cn2c3c(cc(C(=O)N[C@@H](Cc4ccccc4)[C@H](O)CNC4CCCCC4)cc13)N(CC)S(=O)(=O)CC2.O=CO`, the Inhibition in test [1] was found to be 98%; in test [2], 98%; in test [3] it was 8%.
As to `COc1ccc(NC(=O)CCNc2cc(C)nc(NCCOc3ccccc3)n2)cc1.O=C(O)C(F)(F)F`, the Inhibition in test [1] stood at 96%; in test [2], 2%; in test [3] it was 0%.
Regarding `Cl.Nc1c2c(nc3ccc(NC(=O)CCCc4ccccc4)cc13)CCCC2`, the Inhibition in test [1] stood at 100%; in test [2], 42%; in test [3], 73%.
On the same counts, the results for `O=C(Nc1cccc(-c2csc(-c3nc4ccccc4[nH]3)c2)c1)c1ccncc1` are 100%, 61% and 64%.
Take `COc1ccc2nccc(N3CCC(O)(CCNCc4ccc5c(n4)NC(=O)CO5)CC3)c2n1.Cl`: the Inhibition in test [1] is on record as 100%; in test [2], 24%; in test [3] it was 18%.
For `CC(=O)Nc1ccc(OCCCN(Cc2ccccc2C(F)(F)F)c2ccc(C(F)(F)F)c(C#N)c2)c(Cl)c1`, the Inhibition in test [1] stood at 85%; in test [2], 43%; in test [3] it was 5%.
For `O=C(Nc1cc(Cl)ccc1O)c1cc(-c2ccccc2O)no1`, the Inhibition in test [1] is reported as 95%; in test [2] it was 79%; in test [3], 0%.
For `Cc1ccc2c(=NN=Cc3cccc(F)c3)cc(C)[nH]c2c1` the same measures were 96%, 66% and 34%.
Regarding `CCOc1c(OC)ccc2c1CCN(CCN1CCC(CNC(=O)c3ccc(-c4ccc(C#N)cc4)cc3)CC1)C2`, the Inhibition was 92% in test [1], 61% in test [2] and 45% in test [3].
`CN1CCN(Cc2cccc(-c3cc4nccc(Nc5ccc(Oc6ccccc6)cc5)c4cc3Cl)c2)CC1`: the results for the Inhibition in test [1], in test [2] and in test [3] were 100%, 96% and 10%, respectively.
Take `CC1CCc2c(C(=O)Nc3c(F)cc(F)cc3Br)csc2C1` (configuration not stated): the results for the Inhibition in test [1], in test [2] and in test [3] were 96%, 59% and 0%, respectively.
As to `Cc1ccc(O)cc1Nc1ccnc2cc(-c3csc(CN(C)CCN(C)C)n3)ccc12`, the Inhibition was determined as 100% in test [1], 80% in test [2] and 3% in test [3].
For `CN(C)CCC1CCCc2ccc(NC(=O)Nc3cccc(Cl)c3Cl)cc21.Cl` (configuration not stated) the same measures were 93%, 11% and 44%.
Turning to `Cc1cc(N(C)C2CCN(CC3CCCCC3)C2)nc(Nc2ccc(Cl)cc2)n1` (configuration not stated), the Inhibition in test [1] was 98%; in test [2], 35%; in test [3], 0%.
In the case of `Cc1cccc2nc(-c3ccc(-c4cccc(NC(=O)C(=O)c5cccn5C)c4)cc3)[nH]c12`, the Inhibition is listed as 98% in test [1], 17% in test [2] and 30% in test [3].
Take `O=C(/C=C/c1ccc(Cl)c(Cl)c1)NCCCCCN1CCN(C(=O)Nc2ccc(OC(F)F)cc2)CC1`: the Inhibition in test [1] is reported as 99%; in test [2], 0%; in test [3] it was 20%.
`CC(C)Nc1nc(NCCc2c[nH]cn2)nc(NCc2ccc(Cl)c(Cl)c2)n1`: the Inhibition in test [1] came to 88%; in test [2], 0%; in test [3] it was 0%.
For the compound `COc1cccc2c(N/N=C/c3cccc([N+](=O)[O-])c3)ccnc12`, the Inhibition in test [1] came to 100%; in test [2], 47%; in test [3], 12%.
`Nc1nccc2ccc(-c3ccncc3)cc12`: the values for the Inhibition in test [1], in test [2] and in test [3] were 96%, 95% and 19%, respectively.
With `COc1ccc(CN2CCCN(Cc3cccc(NC(=O)c4ccc5ccccc5c4)c3)CC2)cc1.O=C(O)C(F)(F)F`, the Inhibition in test [1] was 93%; in test [2], 11%; in test [3] it was 27%.
As for `COC(=O)c1c(C#N)c(OC)cc(O)c1CSC[C@@H](CN1CCCCC1)Nc1nc(-c2ccc([N+](=O)[O-])cc2)cs1`, the Inhibition in test [1] is 100%; in test [2], 77%; in test [3], 8%.
As to `C[C@@H](COc1ccccc1)NCC(O)c1ccc([N+](=O)[O-])c(OCc2ccccc2)c1` (some centres not stated), the Inhibition in test [1] is 93%; in test [2], 64%; in test [3], 5%.
Take `Cc1ccc(S(=O)(=O)Nc2ccc(Nc3nccc(Nc4cccc5[nH]ncc45)n3)cc2)cc1`: the Inhibition in test [1] is listed as 90%; in test [2] it was 5%; in test [3], 57%.
On the same counts, the results for `CC1CN(CCCn2c3ccccc3c3ccc(C(=O)CCCN(C)C)cc32)CC(C)N1.Cl` (configuration not stated) are 100%, 6% and 26%.
On to `O=C(N[C@@H](CC1CCCCC1)C(=O)NCCN1CCCCC1)c1ccc(O)c(-c2ccc(Cl)c(Cl)c2)c1`, for which the Inhibition is listed as 97% in test [1], 99% in test [2] and 14% in test [3].
On the same counts, the results for `c1ccc(CCNc2ncnc3c2[nH]c2ccccc23)cc1` are 95%, 94% and 50%.
On the same counts, the results for `Cc1ccc2[nH]c(C)cc(=NN=Cc3ccccc3F)c2c1` are 97%, 100% and 36%.
For the compound `O=C(O)C(F)(F)F.O=S(=O)(NCCN1CCCC1)c1ccc(-c2ccc(CNCc3ccccc3)cc2)s1`, the Inhibition in test [1] turned out to be 94%; in test [2], 17%; in test [3], 34%.
Turning to `CCc1sc(N2CCC(C)CC2)nc1C(=O)Nc1ccc(F)cc1C(F)(F)F`, the Inhibition in test [1] is reported as 94%; in test [2], 65%; in test [3], 1%.
As for `Oc1ccc2ccccc2c1CNCC1CCCCC1`, the values for the Inhibition in test [1], in test [2] and in test [3] were 98%, 93% and 0%, respectively.
For the compound `O=C(/C=C/c1ccc(Cl)c(Cl)c1)NCCCCCN1CCC(NC(=O)Nc2ccc(Cl)c(C(F)(F)F)c2)CC1`, the Inhibition in test [1] is recorded as 99%; in test [2], 19%; in test [3], 76%.
`COc1ccc(OC)c(NC(=O)C2c3ccccc3C(=O)N(CC(C)C)C2c2cccs2)c1` (configuration not stated): the Inhibition in test [1] came to 100%; in test [2], 66%; in test [3] it was 9%.
Regarding `COc1ccc(N2CCN(CCCCNCc3ccc(NC(=O)c4cc(Cl)cc(Cl)c4)cc3)CC2)c(OC)c1`, the values for the Inhibition in test [1], in test [2] and in test [3] were 100%, 99% and 39%, respectively.
In the case of `O=C(Nc1ccc(F)cc1)NC1CCN(c2ccnc3cc(Cl)ccc23)CC1.O=C(O)C(F)(F)F`, the values for the Inhibition in test [1], in test [2] and in test [3] were 97%, 57% and 10%, respectively.
For `Cc1ccccc1C1CCN(C2CCC(NC(=O)c3cc4cc(C(C)C)ccc4[nH]3)CC2)CC1` (configuration not stated) the same measures were 99%, 100% and 100%.
On the same counts, the results for `O=C(Nc1ccc(Cn2ncc(N3CCCNCC3)c(Cl)c2=O)cc1)Nc1ccc(C(F)(F)F)cc1.O=C(O)C(F)(F)F` are 90%, 58% and 12%.
On the same counts, the results for `COc1cc(NC(=O)c2sc(-c3ccc(Cl)cc3)cc2NC(=O)CN2CCCC2)ccc1OCCN1CCCC1.Cl` are 86%, 79% and 29%.
As to `Cc1cc(=O)oc2c1ccc1oc(C(O)c3ccc(Cl)cc3)c(C)c12` (configuration not stated), the Inhibition in test [1] came out at 95%; in test [2], 96%; in test [3], 0%.
For `O=C(O)C(F)(F)F.Oc1ccc(CCNc2nc(NCCOc3ccccc3-c3ccccc3)nc(N3CCNCC3)n2)cc1` the same measures were 93%, 17% and 22%.
For `CCc1c(CCNCCCCCCNCCc2ccccc2)ccc(OC)c1OC.Cl` the same measures were 100%, 3% and 33%.
With `CCNc1cc(C(=O)N[C@@H](Cc2ccccc2)[C@H](O)CNC(C)CCCC(C)C)cc(N2CCCS2(=O)=O)c1.O=CO` (some centres not stated), the Inhibition stood at 99% in test [1], 98% in test [2] and 2% in test [3].
`NCCCNc1nccc(N2CCc3ncnc(Nc4ccc(OCc5cccc(F)c5)c(Cl)c4)c3C2)n1`: the Inhibition in test [1] is 98%; in test [2] it was 93%; in test [3] it was 18%.
With `O=C(Nc1ccc(Cn2ncc(N3CCCNCC3)c(Cl)c2=O)cc1)Nc1cc(C(F)(F)F)cc(C(F)(F)F)c1.O=C(O)C(F)(F)F`, the Inhibition in test [1] came to 100%; in test [2], 29%; in test [3] it was 25%.
As to `COc1cc2c(c(Cl)c1OC)CCN(C(=O)C(F)(F)F)CC2c1ccccc1` (configuration not stated), the Inhibition in test [1] came to 100%; in test [2] it was 100%; in test [3] it was 7%.
In the case of `O=C(C1CCCCC1)N1CCOC(CCN2CCC(c3ccccc3)CC2)(c2ccc(Cl)c(Cl)c2)C1` (configuration not stated), the Inhibition in test [1] is given as 92%; in test [2], 86%; in test [3], 6%.
For `O=C1NC(c2ccccc2)C2(CCN(CC(O)COc3cccc4ncccc34)CC2)O1` (configuration not stated) the same measures were 92%, 95% and 5%.
With `C=CCN(C(=O)c1ccc(Cl)c([N+](=O)[O-])c1)c1nc(-c2ccccc2)cs1`, the Inhibition in test [1] was 100%; in test [2] it was 99%; in test [3] it was 0%.
As to `Cc1cccc2nc(-c3ccc(-c4ccc(CN5CCC(C(N)=O)CC5)cc4)cc3)[nH]c12.O=C(O)C(F)(F)F`, the Inhibition in test [1] is reported as 91%; in test [2] it was 32%; in test [3] it was 8%.
On the same counts, the results for `Cc1cc(N(C)C2CCN(C)C2)nc(Nc2ccccc2Cl)n1` (configuration not stated) are 100%, 84% and 1%.
